Data on 40 compounds can be found in PubChem BioAssay (Tox21).

Records with an inconclusive call do not appear. Activity calls are given as the source filed them. Calls come from the whole dose curve; as a rule, active = well fitted activation curve with a large enough effect in the repeat runs; inconclusive = weak or mixed curves; inactive = flat fitted curve, though single readings scatter.
% is set by controls: 0 for no effect and ±100 for the full control effect; potency is the fitted concentration of half-maximal effect.

This assay can be described thus: A CellTox Green Cytotoxicity Assay to monitor cytotoxicity in HepG2 cells - 32 hour (AID 1224883). Note: nearly all actives have a fitted effect of over 50% in size. The note with it: CellTox Green fluorescence; series mostly up to 76.8 µM; cytotoxicity increase: at the top concentration. The text has this:
National Center for Advancing Translational Sciences [NCATS]
NIH Chemical Genomics Center [NCGC]
U.S. Environmental Protection Agency [EPA]
National Institutes of Environmental Health Sciences [NIEHS]
National Toxicology Program [NTP]
Cell-based models are critical for drug discovery. Determining the natural cytotoxic effects resulting from test compounds is an essential research activity. A CellTox Green Cytotoxicity Assay to monitor cytotoxicity in real time of continues cell culture during 40 hours of the compound treatment was used to screen Tox21 10K library compounds in HepG2 cells. CellTox Green Cytotoxicity Assay is a nonlytic, homogeneous, biofluorescent method to measure cytotoxicity in cell culture after experimental manipulation. The assay system uses a proprietary asymmetric cyanine dye that is excluded from viable cells but preferentially stains the dead cell's DNA. […] Viable cells produce no appreciable increases in fluorescence. Therefore, the fluorescence signal produced by the binding interaction with dead cell DNA is proportional to cytotoxicity.
The mixture of HepG2 cell suspension and reagents were dispensed at 600cells/6 ul/well in 1536-well tissue culture treated black solid bottom plates using a Multidrop dispenser. After the assay plates were incubated at a 37 C/5% CO2 incubator for 5 hours, 23 nL of compounds dissolved in DMSO, positive and negative controls was transferred to the assay plate by a pintool work station. The plates were incubated at 37 C for 40 hours. The fluorescence intensity were measured at 0h, 8h, 16h, 24h, 32h and 40h time points using ViewLux plate reader during compound treatment.
On to `CC(Cc1ccc(O)cc1)NCC(O)c1cc(O)cc(O)c1` (stereo not given), for which the “cytotoxicity increase” value was -13.7% [at 35.3 µM] (inactive). `CCOC(=O)Cc1ccccc1`: the “cytotoxicity increase” value was -0.0453% (inactive).

In the case of `CO/N=C(\C(=O)OC)c1ccccc1CO/N=C(\C)c1cccc(C(F)(F)F)c1`, the “cytotoxicity increase” value is 0.14% (inactive). The same measure, in the same setting: the same measure for `COc1ccc(Cc2nccc3cc(OC)c(OC)cc23)cc1OC`: 23.4% [at 35.3 µM] (inactive); for `CC1(C)[C@H](/C=C2\CCSC2=O)[C@@H]1C(=O)OCc1coc(Cc2ccccc2)c1`: -11.6% (inactive); for `CCN(CC)Cc1nccn1-c1ccc([N+](=O)[O-])cc1C(=O)c1ccccc1Cl`: 0.251% [at 35.3 µM] (inactive). Take `C#CCC1=C(C)C(OC(=O)C2C(C=C(C)C)C2(C)C)CC1=O` (stereo not given): the “cytotoxicity increase” value is 3.04% (inactive). Still for that read-out and setting: with `Cc1ccccc1OP(=O)(Oc1ccccc1C)Oc1ccccc1C` the figure was 3.44% (inactive); with `CCCN`, 0.994% (inactive). Same read-out and setting: with `CC(Cc1ccc2c(c1)OCO2)NO` (stereo not given) the figure was -10.1% (inactive). With `Cc1nn(-c2cc(NS(C)(=O)=O)c(Cl)cc2Cl)c(=O)n1C(F)F`, the “cytotoxicity increase” value was -2.41% (inactive).

Consider `Cc1ccc([N+](=O)[O-])[c]2c1[O][Hg]2`, for which the Potency was 2.13 µM (active).

For `Clc1ccc(C2(Cn3cncn3)OCCO2)c(Cl)c1`, the “cytotoxicity increase” value is -5% (inactive). Turning to `CC(=O)O.CC(=O)O.CC(=O)O.CC(=O)O.CC(=O)O.CC(=O)O.CC(=O)O.O.O.[Cr].[Cr].[Cr]`, the “cytotoxicity increase” value was 4.75% (inactive). With `CN1CCc2cc3c(cc2C1O)OCO3` (stereo not given), the “cytotoxicity increase” value was -2.06% (inactive).

In the case of `CNC(=O)CSP(=O)(OC)OC`, the “cytotoxicity increase” value is -0.689% (inactive). Take `CCCCON=O`: the “cytotoxicity increase” value is -2.72% (inactive).

In the case of `[O]=[Cr][O][Cr]=[O]`, the “cytotoxicity increase” value is -4.63% (inactive). As to `N#Cc1sc2c(=O)c3ccccc3c(=O)c=2sc1C#N`, the Potency was 13.8 µM (active). On the same count and under the same terms, with `CCC[CH2][Sn]([CH2]CCC)([O]C(C)=O)[O]C(C)=O` the figure was 0.221 µM (active); with `C=C(C)C(=O)[O][Sn]([CH2]CCC)([CH2]CCC)[CH2]CCC`, 0.616 µM (active). Take `CCOP(=O)(OCC)Oc1nc(Cl)c(Cl)cc1Cl`: the “cytotoxicity increase” value was 10.7% (inactive).

Regarding `COc1cnc(OC)n2nc(NS(=O)(=O)c3c(OCC(F)F)cccc3C(F)(F)F)nc12`, the “cytotoxicity increase” value is -10.1% (inactive). `CC(C)NCC(O)c1ccccc1Cl` (stereo not given): the “cytotoxicity increase” value was 3.41% [at 35.3 µM] (inactive).

On to `CC(Cl)CCl` (stereo not given), for which the “cytotoxicity increase” value was -1.16% (inactive). For `O=C(Nc1ccc(F)cc1F)c1cccnc1Oc1cccc(C(F)(F)F)c1`, the “cytotoxicity increase” value was 8.49% (inactive).

Turning to `Cc1cnc2c(C(=O)O)c(Cl)ccc2c1`, the “cytotoxicity increase” value was 5.06% (inactive).

For `CCC(OC(C)=O)C(CC(C)NC)(c1ccccc1)c1ccccc1` (stereo not given), the Potency is 55.4 µM (active). With `CN(C)CCc1c[nH]c2ccccc12`, the “cytotoxicity increase” value is 0.186% (inactive). On to `O=S1OCC2C(CO1)C1(Cl)C(Cl)=C(Cl)C2(Cl)C1(Cl)Cl` (stereo not given), for which the Potency was 54.9 µM (active).

With `O=C(Cl)c1ccccc1F`, the “cytotoxicity increase” value was -2.96% (inactive).

In the case of `[O-][Cl+3]([O-])([O-])O`, the “cytotoxicity increase” value was -15.7% (inactive). As for `CCC1(CC)C(=O)N=C(O)NC1=O`, the “cytotoxicity increase” value was -10% (inactive). With `C=CCOC(=O)c1ccccc1N`, the “cytotoxicity increase” value was 0.327% (inactive). `CN(C)c1ccc(N)cc1`: the “cytotoxicity increase” value is 2.3% (inactive). For `Oc1ccc(Cl)c(Cl)c1`, the “cytotoxicity increase” value was 9.01% (inactive). Consider `CO/N=C(/C1=NOCCO1)c1ccccc1Oc1ncnc(Oc2ccccc2Cl)c1F`, for which the “cytotoxicity increase” value is -1.55% (inactive). In the case of `O=NN(CCO)CCO`, the “cytotoxicity increase” value was -0.536% (inactive). Regarding `CC(=O)[O-].CC(=O)[O-].CC(=O)[O-].[Cr+3]`, the “cytotoxicity increase” value was 1.38% (inactive). For `O=[N+]([O-])c1ccc(CCl)cc1`, the “cytotoxicity increase” value was 0.233% (inactive).
